Screening results from PubChem.
Most compounds without a hit are left out; they make up all but 3.1% or so of the library.
PP1 counter: blocks human PP1-alpha phosphatase, a PP5 counter-screen; P62136; AID 2235; hit rate 0.9% among 320,000; purified PP1alpha, OMFP fluorescence; inhibition, % at 6.7 µM;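 active = inhibition above the mean inhibition of all tested compounds plus 3 SD, computed separately for each screening campaign, cut at about 15% in these data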
SKKanGAS inh: SKKanGAS growth inhibition. S. pyogenes SKKanGAS, kanamycin growth, BacTiter-Glo, 6 h. inhibition, % at 7.5 µM. hit rate 1.3% among 300,000;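 active = mean replicate score, as percent of positive control median, at least 50; inconclusive = mean below 50 but one replicate at or above 50; inactive = mean and every replicate below 50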;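 note: strain carries kanamycin resistance gene driven by streptokinase promoter and grows in 40 µg/ml kanamycin; loss of luminescence reflects streptokinase promoter inhibition or plain growth inhibition; 0% = median of DMSO wells and 100% = positive control at its reference dose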
CSC inhib: blocks cancer stem cells | AID 2717 | hit rate 1.1% among 300,000 | inhibition, % at 7.5 µM | cancer stem cell-like cells viability, luminescence; in the data active = inhibition above about 75%; inconclusive = no clear call, values can overlap the other calls; tested in HMLE shEcad cells
Beta cell apopt: beta cell apoptosis inhibition; INS-1E cytokine-induced death, ATP luminescence, 48 h; percent of positive-control rescue, neutral wells zero; protection from apoptosis, % (test concentration not listed); hit rate 0.8% among 300,000; AID 435005;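 active = Every replicate reaches about 75%, or at least half do and their mean reaches it too, limit read from the data; inconclusive = At least half of replicates reach the limit but their mean does not; inactive = Under half of replicates reach the limit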;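 note: 0% = cytokine-treated negative control wells and 100% = positive control rescue; higher means more ATP so stronger rescue from cytokine killing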
PP5 inh: blocks human protein phosphatase 5 activity | hit rate 0.18% among 320,000 | purified PP5c, OMFP substrate fluorescence | inhibition, % at 6.7 µM | AID 1987 | P53041;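 active = inhibition above the campaign's mean inhibition across all tested compounds plus 3 SD, cut at about 9.5% in these data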;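 note: 0% = DMSO only and 100% = 100 µM cantharidin control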
Target sequence (P53041 whole entry, looked up): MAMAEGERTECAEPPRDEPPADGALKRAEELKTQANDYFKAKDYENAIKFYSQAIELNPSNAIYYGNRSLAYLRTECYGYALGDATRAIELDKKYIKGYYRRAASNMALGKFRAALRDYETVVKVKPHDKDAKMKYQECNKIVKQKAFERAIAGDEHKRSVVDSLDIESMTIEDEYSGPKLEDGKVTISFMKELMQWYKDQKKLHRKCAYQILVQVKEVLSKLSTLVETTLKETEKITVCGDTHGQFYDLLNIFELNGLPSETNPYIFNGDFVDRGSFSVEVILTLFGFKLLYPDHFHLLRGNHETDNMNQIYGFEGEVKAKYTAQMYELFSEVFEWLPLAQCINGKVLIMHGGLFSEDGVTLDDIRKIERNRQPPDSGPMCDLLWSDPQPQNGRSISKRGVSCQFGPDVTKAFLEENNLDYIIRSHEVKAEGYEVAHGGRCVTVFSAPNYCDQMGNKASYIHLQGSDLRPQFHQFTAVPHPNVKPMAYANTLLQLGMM
PP1 confirm: confirmation of human PP1 phosphatase inhibitors; shares compounds with PP1 counter; purified PP1alpha, OMFP substrate fluorescence; inhibition, % at 6.7 µM; hit rate 52% among 1,900; AID 2358;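 active = mean PP1 inhibition above a set limit taken from the earlier primary screen, cut at about 15% in these data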
PP5 inh counter: inhibits human PP5 phosphatase in PP1 counter-screen; shares compounds with PP1 counter; purified PP5c, OMFP fluorescence; inhibition, % at 6.7 µM; hit rate 4% among 1,900;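 active = mean PP5 inhibition over triplicate wells above about 9.5% taken from the earlier PP1 screen, limit read from the data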
An asterisk follows results filed as active; ? = inconclusive; nt = not tested or not shown.

SMILES | PP1 counter | SKKanGAS inh | CSC inhib | Beta cell apopt | PP5 inh | PP1 confirm | PP5 inh counter
COc1ccc(/C=N/Nc2cc(C)nc(-n3nc(C)cc3C)n2)cc1 | 38.6* | 5.7 | 18.9 | 90.0* | 7.2 | 49.7* | 0.3
Cn1c(-c2ccc(N)cc2)nc2ccccc21 | -6.8 | nt | -7.8 | -5.0 | -1.3 | nt | nt
CC(C)(C)n1nnnc1C(c1cccnc1)N1CCN(c2cccc(C(F)(F)F)c2)CC1 (stereo not given) | 1.6 | 2.0 | -14.9 | 0.4 | 1.6 | nt | nt
O=C(CSc1cn(CCNC(=O)c2ccc3ccccc3c2)c2ccccc12)NCc1ccco1 | 17.8* | 16.5 | 24.3 | -6.4 | 5.0 | 4.6 | 4.8
Cc1cccc(C)c1-n1cccc1/C=C1\SC(=S)N(c2cccc(C(=O)O)c2)C1=O | 21.8* | 111.2* | 30.9 | 4.3 | 3.9 | 22.7* | 3.6
COC(=O)c1cc(S(=O)(=O)NCc2cccs2)c[nH]1 | -2.5 | -9.5 | 1.1 | -4.7 | 2.3 | nt | nt
CCOc1ccc(C(=O)NC(=S)Nc2ccccc2N2CCCCC2)cc1[N+](=O)[O-] | -5.0 | -13.0 | ? | 8.5 | -2.5 | nt | nt
Cc1cc(N/N=C/c2cccc(Cl)c2)nc(-n2nc(C)cc2C)n1 | 18.4* | 103.5* | 20.0 | 103.2* | 3.2 | 22.9* | -2.8
Cc1nc(S/C(=C/c2ccc(-c3ccc(C(=O)O)cc3)o2)C(=O)O)n[nH]1 | 1.9 | -0.8 | -3.5 | -2.3 | -0.9 | nt | nt
CC(C)N(Cc1ccccc1)C(=O)CN1C(=O)NC2(CCCCCC2)C1=O | 0.7 | nt | -2.0 | -0.5 | 1.5 | nt | nt
CCOC(=O)c1c(NC(=O)/C=C/C(=O)O)sc(C)c1-c1ccc(C(C)(C)C)cc1 | 18.2* | 38.7 | 109.2* | 79.4* | 1.0 | 18.0* | 0.1
CN1CCN(C(=O)CCc2nnc3ccc(N4CCC5(CC4)OCCO5)nn23)CC1 | 0.8 | 2.3 | -17.7 | -9.1 | -1.6 | nt | nt
COC(=O)Nc1ccc(S(=O)(=O)N2CCCc3cccc(O)c32)cc1 | -2.0 | -0.3 | 49.3 | 10.0 | 4.2 | nt | nt
Cc1ccc(-c2nn(-c3ccccc3)cc2C2CC(c3cccs3)=NN2C(=O)CCCC(=O)O)cc1 (stereo not given) | 12.4 | 27.4 | 8.8 | -1.4 | -1.0 | nt | nt
O=C(Nc1ccnn1C1CCN(Cc2cc(Cl)ccc2O)CC1)C1CC1 | -0.4 | -3.3 | -10.6 | 1.8 | 1.9 | nt | nt
CCn1nc([N+](=O)[O-])c(C(C#N)c2nc3cc(C(F)(F)F)ccc3s2)c(Cl)c1=O (stereo not given) | 22.3* | 28.4 | 112.3* | 14.4 | 6.7 | 22.1* | 4.7
Cc1ccc(S(=O)(=O)c2cc3c(=O)n4ccccc4nc3n(Cc3ccco3)c2=N)cc1 | 21.0* | 7.6 | 5.8 | -14.6 | 2.9 | 5.3 | 0.6
COc1ccc(/C=N/Nc2nc3ccccc3[nH]2)cc1OC | 6.1 | 3.5 | 4.3 | 20.6 | 2.5 | nt | nt
N=c1c2c(-c3ccccc3)c(-c3ccccc3)n(Cc3ccco3)c2ncn1Cc1ccccc1 | 28.4* | 35.9 | 110.1* | 91.5* | 0.9 | 1.4 | -0.9
CCOC(=O)c1[nH]c2ccccc2c1CCCN1C(=O)c2ccccc2C1=O | 32.2* | -8.6 | nt | -4.1 | 4.1 | 25.3* | 1.4
Nc1ccc(S(=O)(=O)Nc2nccc(/C=C/c3ccc(Cl)cc3Cl)n2)cc1 | 18.5* | 1.8 | -5.1 | 2.0 | -3.5 | 20.6* | -5.4
COc1ccc(C2C(C(=O)c3cccs3)=C(O)C(=O)N2c2nncs2)cc1 (stereo not given) | -1.1 | -7.6 | -6.3 | -9.3 | 2.1 | nt | nt
O=C(NC1CCCC1)c1nc2c(nnn2Cc2cccc(Cl)c2)c(=O)[nH]1 | 20.6* | 21.1 | 7.6 | -8.9 | -2.2 | 9.1 | -2.4
CCOC(=O)c1sc2nc3c(SCC(=O)O)cc(C(=O)c4ccccc4O)cn3c(=O)c2c1C | 12.6 | 5.5 | 7.2 | -11.9 | 1.2 | nt | nt
C/C(=N\NC(=O)c1nnn(-c2nonc2N)c1CN(C)c1ccccc1)c1ccccn1 | 19.3* | 23.6 | 105.0* | 86.0* | 3.1 | 29.6* | 1.9
SMILES | PP1 counter | SKKanGAS inh | CSC inhib | Beta cell apopt | PP5 inh | PP1 confirm | PP5 inh counter
COc1cccc(/C=N/NC(=O)c2[nH]c(C)c(C(=O)N/N=C/c3cccc(OC)c3O)c2C)c1O | 24.7* | -0.4 | 92.6* | 37.5 | 3.3 | 28.2* | -2.5
CCCCNC(=O)c1c[nH]c2ccc(S(=O)(=O)N3CCOCC3)cc2c1=O | 2.6 | 8.1 | -13.4 | 0.7 | 0.1 | nt | nt
O=C(O)c1ccc(N/N=C2/CCCc3ccccc32)cc1 | -5.8 | 1.6 | -9.9 | -3.8 | -0.4 | nt | nt
CCOC(=O)C(=O)NNc1ccccc1OC | -3.8 | 2.3 | -5.1 | 3.7 | 0.0 | nt | nt
Cc1ccc(-n2nc3ccc(NC(=O)/C=C/c4ccco4)cc3n2)cc1 | 19.1* | 7.5 | 10.5 | 3.8 | 0.5 | 9.5 | -1.8
CCn1cc(C(=O)O)c(=O)c2cc(F)c(N3CCN(C(=S)NC(=O)c4ccccc4F)CC3)cc21 | 3.5 | 35.6 | -3.7 | -4.7 | -2.3 | nt | nt
Cc1ccc(OCC(=O)Nc2nc(-c3ccccn3)cs2)c(C)c1 | 43.1* | 96.7* | nt | 3.5 | 7.2 | 41.5* | -3.2
CCOC(=O)c1ccc(NC(=O)C2C3CCC(C3)C2C(=O)O)cc1 (stereo not given) | -0.8 | 3.3 | nt | 0.3 | -5.4 | nt | nt
CCOC(=O)c1ccc(NC(=O)CSc2nnc(CCc3ccc(C)o3)n2-c2ccccc2)cc1 | 19.3* | 18.5 | -9.7 | 5.0 | 2.6 | 13.7 | -2.8
CCCCCCSc1cc(-c2nc3cc(C)ccn3c2NCCCC)ccc1OC | 26.2* | 47.4 | 77.2* | 7.6 | 5.3 | 6.5 | -2.5
O=C1CC(NS(=O)(=O)c2cccs2)CN1c1ccccc1 (stereo not given) | -4.7 | -3.7 | -12.2 | 1.3 | -0.7 | nt | nt
COc1ccc(C2CC(c3ccc(F)cc3)n3nc(NC(=O)c4ccco4)nc3N2)cc1 (stereo not given) | -1.8 | -5.6 | -0.5 | 4.7 | -1.0 | nt | nt
COc1cc2ccccc2cc1C(=O)Nc1ccc2oc(=O)ccc2c1 | 24.5* | -1.4 | 0.3 | -3.0 | -0.6 | 10.9 | -6.0
Cc1cnc(C(=O)OCC(=O)N2CCN(S(=O)(=O)c3ccc(Cl)cc3)CC2)cn1 | -4.1 | 0.6 | -8.1 | -6.7 | 0.6 | nt | nt
CCOC(=O)Cc1cc(=O)n(-c2nc3ccccc3s2)[nH]1 | 44.4* | 9.9 | 30.8 | -4.2 | 0.3 | -3.0 | -5.4
COc1ccc(/C=C/C(=O)NC(=S)Nc2ccc(S(=O)(=O)N=C(N)N)cc2)cc1OC | 19.7* | -4.6 | -6.1 | -7.5 | 0.7 | 23.1* | -1.7
Cc1ccc(C)c(-c2nnc(NC(=O)COc3ccccc3)o2)c1 | 21.8* | 104.9* | nt | -2.3 | -0.3 | 20.9* | -2.4
CCOC(=O)c1cnc(-n2nc(C)cc2C)nc1NC(C)c1ccccc1 (stereo not given) | 39.1* | 107.4* | nt | 88.3* | 1.6 | 53.3* | 5.5
CCn1c(=O)cc(SCC(=O)N2CCN(C3CCCCC3)CC2)c2ccccc21 | 30.4* | -10.7 | nt | -9.7 | 2.3 | 0.4 | 3.3
COc1cccc(NC(=O)COC(=O)c2c(NC(C)=O)sc(C)c2C)c1 | 18.4* | nt | -7.0 | 2.4 | 1.1 | 20.8* | 3.4
O=c1c2cccc3c2c(nn1CN1CCOCC1)-c1ccccc1-3 | 1.6 | 8.8 | 7.4 | 4.0 | -0.3 | nt | nt
Cc1cc(C)cc(C(=O)NC(=S)Nc2ccc(Cc3ccncc3)cc2)c1 | 7.2 | 2.9 | 18.3 | -4.9 | 4.4 | nt | nt
